Test results: PubChem BioAssay AID488852 (National Center for Advancing Translational Sciences (NCATS), 2010)
Active and inactive are the calls of the source. Calls follow the shape of the dose curve; as a rule, active = well fitted curve in the direction sought with a large enough effect; inconclusive = small, poorly fitted or top-dose-only effect, or another doubt; inactive = no such curve, though single readings can be large or run the other way.

Target: Lysosomal acid glucosylceramidase (Homo sapiens) (UniProt P04062)
Assay: qHTS Assay for Inhibitors and Activators of N370S glucocerebrosidase as a Potential Chaperone Treatment of Gaucher Disease: Activity in N370S Spleen Homogenate Confirmation Using Alternate Substrate for Probe SAR
Details: N370S patient spleen homogenate, resorufin-glucoside fluorescence; series mostly up to 57.5 µM; activity change, negative = inhibition: at the top concentration
Text: NIH Chemical Genomics Center [NCGC] NIH Molecular Libraries Probe Production Centers Network [MLPCN] MLPCN Grant: MH086442-01 Assay Submitter (PI): Wei Zheng Glucocerebrosidase (GC) catalyzes the hydrolysis of beta-glucocerebroside to glucose and ceramide in lysosomes. Mutations in the glucocerebrosidase gene result in Gaucher disease, an autosomal recessive lysosomal storage disorder. Many of the mutations encountered in patients with Gaucher disease are missense alterations that may cause misfolding, decreased stability and/or mistrafficking of this lysosomal protein. […] These inhibitors include iminosugar analogs and three non-iminosugar inhibitors identified from a previous HTS of 62,000 compounds with the wild type recombinant enzyme. However, the enhancement of enzyme activity by the chaperone action of an enzyme inhibitor must be balanced against the direct inhibition of the enzyme. An enzyme activator could also function as a chaperone by binding to the enzyme and helping to correct its misfolding and mistrafficking. While activators for GC have not yet been identified, they may have better therapeutic potential than inhibitors. Therefore the discovery and development of chemical activators may provide a new strategy for the chaperone therapy. We have optimized a new assay using N370S mutant GC derived from the spleen of a Gaucher patient. […] In addition, the MLPCN compound library has expanded, which increases the chance of finding new and better probes. This confirmation assay tests for compound activity in spleen homogenate from a patient homozygous for the N370S mutation using an alternate resorufin-based substrate.
NCGC Assay Protocol Summary: This is a fluorogenic enzyme assay with resorufin-beta-D-glucopyranoside as the substrate and mutant N370S glucocerebrosidase from human spleen homogenate as the enzyme preparation. Upon the hydrolysis of this fluorogenic substrate, the resulting product, […] which can be detected by a standard fluorescence plate reader. Data were normalized to the controls for basal activity (without enzyme) and 100% activity (with enzyme). The AC50 values were determined from concentration-response data modeled with the standard Hill equation. Assay buffer: 50 mM citric acid (titrated with potassium phosphate to pH 5.0), 100 mM potassium chloride, 10 mM sodium chloride, 1 mM magnesium chloride, 0.01% Tween-20. 1536-well assay protocol: (1) Add 2 ul/well of spleen homogenate (27 ug final) (2) Add 23 nL compounds in DMSO solution. The final titration was 0.5 nM to 58 uM. (3) Add 2 ul of substrate (1 mM final) (4) Incubate at 37C for 40 min. (5) Add 2 ul stop solution (1M NaOH and 1M Glycine mixture, pH 10) (6) Detect the assay plate in a ViewLux plate reader (PerkinElmer) with Ex=365 nm and Em=440nm. Keywords: Glucocerebrosidase, beta-glucosidase, Gaucher Disease, pharmacological chaperone, chaperone therapy, high throughput screening, glucocerebrosidase inhibitor, MLSMR, MLSCN, NIH Roadmap, qHTS and NCGC

Lysosomal acid glucosylceramidase (Homo sapiens), sequence (P04062 whole entry N409S): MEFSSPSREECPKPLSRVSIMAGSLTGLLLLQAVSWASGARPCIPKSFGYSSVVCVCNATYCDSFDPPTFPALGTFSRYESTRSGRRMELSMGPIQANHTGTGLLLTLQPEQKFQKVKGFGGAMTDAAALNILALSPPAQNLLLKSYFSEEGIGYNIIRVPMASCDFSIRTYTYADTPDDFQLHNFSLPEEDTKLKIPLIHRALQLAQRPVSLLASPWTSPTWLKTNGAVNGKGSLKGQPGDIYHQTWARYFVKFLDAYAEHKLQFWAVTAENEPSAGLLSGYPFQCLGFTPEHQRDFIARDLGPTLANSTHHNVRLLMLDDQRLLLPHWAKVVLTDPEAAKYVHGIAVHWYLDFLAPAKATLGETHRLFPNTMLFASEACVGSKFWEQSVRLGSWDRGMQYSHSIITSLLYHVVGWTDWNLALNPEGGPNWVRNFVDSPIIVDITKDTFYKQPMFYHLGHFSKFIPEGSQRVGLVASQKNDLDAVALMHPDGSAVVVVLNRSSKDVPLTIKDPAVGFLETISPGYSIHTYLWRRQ

Activity change, negative = inhibition, inactive:
O=C(Nc1cnn(Cc2ccc(F)cc2)c1)c1cnn2c(C(F)F)cc(-c3ccccc3)nc12 0.0344%
Cc1cc(C)n2ncc(C(=O)Nc3ccc(S(C)(=O)=O)cc3)c2n1 0.0344%
Cc1ccc(NC(=O)c2cnn3c(C)cc(C)nc23)c(C)c1 -0.21%
Cc1cc(C)n2ncc(C(=O)Nc3cccc(C(F)(F)F)c3)c2n1 0.0219%
Cc1ccc(NC(=O)c2cnn3c(C)cc(C)nc23)cc1 -0.21%
CC(=O)Nc1ccc(NC(=O)c2cnn3c(C)cc(C)nc23)cc1 -24.9%
Cc1cc(C)n2ncc(C(=O)NCC(C)C)c2n1 -0.211%
Cc1cc(C)n2ncc(C(=O)Nc3ccncc3)c2n1 0.0344%
Cc1cc(C)n2ncc(C(=O)NC3CCCCC3)c2n1 -0.211%
COc1ccc(NC(=O)c2cnn3c(C)cc(C)nc23)cc1OC 0.0219%
Cc1cc(C)n2ncc(C(=O)Nc3ccccc3)c2n1 -18.7%
Cc1cc(C)n2ncc(C(=O)NCc3ccccc3)c2n1 -24.6%
CCc1ccc(NC(=O)c2cnn3c(C)cc(C)nc23)cc1 -0.211%
COc1ccc(NC(=O)c2cnn3c(C)cc(C)nc23)cc1F 22.7%
Cc1cc(C)n2ncc(C(=O)Nc3ccc4c(c3)CCC4)c2n1 -0.211%
Cc1cc(C)n2ncc(C(=O)Nc3ccccc3C)c2n1 -15.4%
Cc1cc(C)n2ncc(C(=O)Nc3ccc(Br)cc3)c2n1 16.8%
Cc1cc(C)n2ncc(C(=O)Nc3ccc(C#N)cc3)c2n1 -24.2%
CNC(=O)c1cnn2c(C)cc(C)nc12 -0.211%
Cc1cc(C)n2ncc(C(=O)Nc3cccc(C#N)c3)c2n1 -0.211% [at 19 µM]
COc1ccc(NC(=O)c2cnn3c(C)cc(C)nc23)cc1Cl -14.1%
Cc1cc(C)n2ncc(C(=O)N3CCCC3)c2n1 -0.211%
Cc1cccc(NC(=O)c2cnn3c(C)cc(C)nc23)c1 -0.21%
Cc1cc(C)n2ncc(C(=O)Nc3ccc(C)c(C)c3)c2n1 0.0219%
COc1cc(NC(=O)c2cnn3c(C)cc(C)nc23)cc(OC)c1OC 0.0219%
COc1ccc(NC(=O)c2cnn3c(C)cc(C)nc23)cc1 -0.21%
Cc1cc(C)n2ncc(C(=O)Nc3ccc4c(c3)OCCO4)c2n1 0.0219%
CC(=O)Nc1ccccc1NC(=O)c1cnn2c(C)cc(C)nc12 -23.8%
CC(=O)c1ccc(NC(=O)c2cnn3c(C)cc(C)nc23)cc1 0.0219%
Cc1cc(C)n2ncc(C(=O)NC(C)C)c2n1 -22.2%
Cc1cc(C)n2ncc(C(=O)Nc3ccc(C(C)(C)C)cc3)c2n1 -0.21%
C#Cc1ccc(NC(=O)c2cnn3c(C)cc(C)nc23)cc1 20.9%
Cc1cc(C)n2ncc(C(=O)Nc3ccc4c(c3)OCO4)c2n1 0.0219%
Cc1cc(C)n2ncc(C(=O)Nc3ccc(C(F)(F)F)cc3)c2n1 23.7%
CC(=O)c1cccc(NC(=O)c2cnn3c(C)cc(C)nc23)c1 17.3%
Cc1cc(C)n2ncc(C(=O)NCc3ccco3)c2n1 0.0344%

outcome, inactive:
Cc1cc(C)n2ncc(C(=O)NC3CCC(C(C)(C)C)CC3)c2n1 (configuration not stated)
